Assay [1] in a line: Cell Viability - N2a (AID 540; active = well fitted curve in the direction sought with a large enough effect; an effect the other way counts as inactive or inconclusive;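 also: cells exposed to compound for 40 h at 37 °C; plate controls were DMSO alone for no effect and tamoxifen control for full effect; nearly all actives have a fitted effect of over 45% in size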). As to conditions: N2a mouse neuroblastoma cell viability; activity change, negative = cytotoxicity: at 92.2 µM (top of the series). In a few lines: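 In this qHTS cytotoxicity screen, ATP-dependent luciferase luminescence reports viable N2a cells after a 40 hr compound exposure in complete culture medium. Potencies are AC50 values from standard Hill equation fits.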

Assay [2] is described as follows: Cell Viability - LYMP2-001 (AID 921; active = well fitted curve in the direction sought with a large enough effect; an effect the other way counts as inactive or inconclusive;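 also: 0% = DMSO only and full inhibition = tetraoctylammonium bromide control wells; nearly all actives have a fitted effect of over 70% in size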). In a few lines: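 Human lymphoblastoid LYMP2-001 cells, 2500 per well, in complete medium, treated 24 h at 37 C. Viability from cellular ATP by CellTiter-Glo luminescence; AC50 from Hill-equation fits of qHTS concentration-response.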
A short description of assay [3]: MultiTox-Fluor Cytotoxicity Assay - LYMP1-001 - Live Cells (AID 947; active = well fitted curve in the direction sought with a large enough effect; an effect the other way counts as inactive or inconclusive;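 also: 0% = DMSO only and full inhibition = tetraoctylammonium bromide control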).
Assay [4] in a line: Cell Viability - LYMP1-003 - Assay at 24 hr (AID 963; active = well fitted curve in the direction sought with a large enough effect; an effect the other way counts as inactive or inconclusive;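 also: plate controls were DMSO only for no effect and tetraoctylammonium bromide positive control for full effect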). The procedure, abridged:
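The lymphoblastoid line was treated with titrated compounds for 24 hours, and viable cell number estimated from luciferase-based ATP luminescence.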

Assay [5] has as its target Estrogen receptor (Homo sapiens) (UniProt P03372). The assay is described as follows: qHTS assay for small molecule antagonists of estrogen receptor alpha signaling (AID 588513; active = well fitted curve in the direction sought with a large enough effect in the signal ratio, with a control signal flat, not every such curve was filed as active; the % refers to the signal ratio; also: % is scaled to controls: 0 for no effect and ±100 for the full control effect). The procedure, abridged:
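ER-alpha-UAS-bla GripTite HEK 293 cells in 2% charcoal/dextran-treated FBS medium; compounds titrated (1:2, duplicate), then stimulated with 0.5 nM 17-beta-estradiol for 18 h at 37C. CCF4 beta-lactamase fluorescence; Hill-fit IC50 and efficacy.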
In general terms: Quantitative high-throughput screening tests each substance at several concentrations.

For assay [6] the target is unchanged. The experiment in a line: qHTS assay for small molecule agonists of estrogen receptor alpha signaling (AID 588514).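 Also: 0% = vehicle only and 100% = reference agonist; nearly all actives have a fitted effect of over 70% in size.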 The procedure, abridged:
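Fluorescence from CCF4 cleavage reports ER-alpha-driven beta-lactamase expression in HEK 293 cells treated 18 hrs at 37 C. Data normalized to 17-beta-estradiol (20 nM) and DMSO, fitted to Hill equation.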

The target in assay [7] is Glucocorticoid receptor (Homo sapiens) (UniProt P04150). The experiment in a line: qHTS assay for small molecule agonists of glucocorticoid receptor signaling (AID 588532; active = well fitted curve in the direction sought with a large enough effect in the signal ratio, with a control signal flat; the % refers to the signal ratio;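 also: 100% = dexamethasone at 0.1 µM and 0% = DMSO only wells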). As to conditions: HeLa MMTV-bla, beta-lactamase ratio, agonist, 18 h; stronger effect = higher value; percent of dexamethasone control, DMSO zero. The procedure, abridged:
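Using MMTV-bla HeLa cells in medium with 1% stripped FBS and 25 mM HEPES, compounds were titrated and incubated overnight-length (18 h). Beta-lactamase cleavage of CCF4 was quantified by dual-emission fluorescence.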

The target in assay [8] is Peroxisome proliferator-activated receptor delta (Homo sapiens) (UniProt Q03181). The assay is described as follows: qHTS assay for small molecule agonists of peroxisome proliferator-activated receptor delta signaling (AID 588534).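 Also: 0% = DMSO basal wells and 100% = positive control agonist at 10 µM.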 In a few lines: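 EC50 and efficacy values derive from Hill fits of a concentration series in a beta-lactamase reporter cell assay. Exposure is 18 hrs at 37 C, with CCF4 fluorescence as the readout.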
Peroxisome proliferator-activated receptor delta (Homo sapiens), sequence (Q03181 whole entry, looked up): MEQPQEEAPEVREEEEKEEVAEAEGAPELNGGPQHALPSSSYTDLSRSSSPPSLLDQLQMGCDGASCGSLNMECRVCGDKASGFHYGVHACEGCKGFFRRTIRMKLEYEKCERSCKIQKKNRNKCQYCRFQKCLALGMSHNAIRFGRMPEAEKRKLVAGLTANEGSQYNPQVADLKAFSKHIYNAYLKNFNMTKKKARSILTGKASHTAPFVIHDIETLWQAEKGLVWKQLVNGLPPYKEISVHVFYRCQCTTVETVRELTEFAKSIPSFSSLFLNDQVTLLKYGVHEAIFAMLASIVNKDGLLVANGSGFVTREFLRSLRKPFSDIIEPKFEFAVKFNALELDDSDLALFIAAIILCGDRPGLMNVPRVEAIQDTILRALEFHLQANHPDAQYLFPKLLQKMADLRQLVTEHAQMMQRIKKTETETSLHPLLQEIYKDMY

A short description of assay [9]: qHTS assay for small molecule antagonists of peroxisome proliferator-activated receptor delta signaling (AID 588535; active = well fitted inhibition curve with a large enough effect in the signal ratio, with a control signal flat, not every such curve was filed as active; the % refers to the signal ratio;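 as to max response: cells co-treated with a PPAR-delta agonist as stimulator during compound exposure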). The conditions noted are these: HEK293T PPARd-UAS-bla, beta-lactamase FRET ratio, 18 h; 460 nm channel. In a few lines: (§1)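 Antagonist-mode qHTS using GeneBLAzer PPAR-delta-UAS-bla HEK293T cells; compound exposure 18 hrs at 37 C over a titration. Ratiometric CCF4 fluorescence at 460/530 nm; concentration-response points fitted to the Hill equation.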

The target of assay [10] is Peroxisome proliferator-activated receptor delta (Homo sapiens) (UniProt Q03181). The description is as above. In a few lines:
as §1

Assay [11] can be described thus: qHTS assay for small molecule agonists of the antioxidant response element (ARE) signaling pathway (AID 651741; active = well fitted activation curve with a large enough effect in the signal ratio; the % refers to the signal ratio; also: potency is read from the fitted curve at half-maximal effect; as to activation: % of control where 0% means no effect). The procedure, abridged:
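Agonist activity is measured as ARE-driven beta-lactamase expression in a stable HepG2 reporter line, using 16 h compound treatment at 37 C and a FRET substrate fluorescence readout after 2 h.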

A short description of assay [12]: qHTS assay for small molecule disruptors of the mitochondrial membrane potential - 1 hr assay (AID 651754). Also: % is scaled to controls: 0 for no effect and ±100 for the full control effect; nearly all actives have a fitted effect of over 35% in size. In a few lines:
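In this qHTS format, a 1 hr compound treatment of HepG2 cells precedes Mito-MPS staining, and membrane potential is judged from aggregate (red) against monomer (green) fluorescence intensity.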

Assay [13] in a line: qHTS assay for small molecule disruptors of the mitochondrial membrane potential - 5 hr assay (AID 651755). Also: % is scaled to controls: 0 for no effect and ±100 for the full control effect; nearly all actives have a fitted effect of over 40% in size. The procedure, abridged:
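Membrane-potential dye readout: red aggregate (540 ex/590 em) versus green monomer (490 ex/535 em) fluorescence after 30 min dye loading, following 5 hr compound exposure at 37C of overnight-plated HepG2 cells.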

The nature of assay [14]: Cell Viability - Jurkat (AID 426;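 active = dose-dependent loss of cell ATP signal giving a full or clear fitted curve, ranked by lower potency value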;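 also: potency is read from the fitted curve at half-maximal effect; cells exposed to compound for 40 hours at 37 °C before ATP read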). The conditions noted are these: qHTS. The procedure, abridged: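 Cytotoxicity was scored as loss of cellular ATP, measured by luciferase-based luminescence, in Jurkat clone E6-1 cells after 40 h compound treatment; tamoxifen and doxorubicin served as positive controls.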
Assay [15] can be described thus: Cell Viability - LYMP2-004 (AID 966; active = well fitted curve in the direction sought with a large enough effect; an effect the other way counts as inactive or inconclusive;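 also: plate controls were DMSO only for no effect and tetraoctylammonium bromide control for full effect; nearly all actives have a fitted effect of over 65% in size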). In a few lines:
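Viable-cell number estimated from ATP luminescence (CellTiter-Glo) in 2500 human lymphoblastoid cells/well after 24 hr at 37 C with compound. AC50 fitted to the standard Hill equation.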

Assay [16] in a line: Cell Viability - LYMP2-002 (AID 977; active = well fitted curve in the direction sought with a large enough effect; an effect the other way counts as inactive or inconclusive;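 also: compound exposure lasted 24 h at 37 °C; plate controls were DMSO only for no effect and 92 µM tetraoctylammonium bromide for full effect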). In a few lines: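 Human lymphoblastoid cells (2500/well) in complete medium were preincubated 5 hr at 37 C, then exposed to compounds for 24 hr at 37 C. Intracellular ATP was read by CellTiter-Glo luminescence; AC50 came from Hill-equation concentration-response fits.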
Assay [17] concerns the target Vitamin D3 receptor (Homo sapiens) (UniProt P11473). The assay is described as follows: qHTS assay for small molecule antagonists of vitamin D receptor signaling (AID 588541).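 Also: receptor activated by calcitriol during compound treatment; % is scaled to controls: 0 for no effect and ±100 for the full control effect.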 In a few lines:
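Antagonist-mode beta-lactamase reporter assay: HEK293T VDR-UAS-bla cells were exposed to titrated compound alongside 1-alpha,25-dihydroxyvitamin D3 at 3 nM final for 16 h. Values were normalized to the 50 nM agonist control and DMSO basal, with IC50 and efficacy from Hill equation fits.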

In assay [18] the target is Bile acid receptor (Homo sapiens) (UniProt Q96RI1). The experiment in a line: qHTS assay for small molecule antagonists of farnesoid X receptor signaling (AID 588526). Also: % is scaled to controls: 0 for no effect and ±100 for the full control effect. The procedure, abridged:
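Beta-lactamase reporter antagonist mode: HEK293T FXR-UAS-bla cells, titrated compound, CDCA stimulation, 16 h 37 C, CCF4 dye 2 h RT. Data normalized to CDCA 50 uM and DMSO; Hill-fit IC50.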

Assay [19] shares this target. The experiment in a line: qHTS assay for small molecule agonists of farnesoid X receptor signaling (AID 588527).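 Also: 0% = vehicle basal and 100% = reference agonist.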 As to conditions: HEK293T FXR-UAS-bla, beta-lactamase ratio, 16 h; stronger effect = higher value. The procedure, abridged:
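Agonist-mode beta-lactamase reporter in GeneBLAzer FXR-UAS-bla HEK293T cells, titration up to 92 uM, 16 h exposure at 37 C, CCF4 fluorescence. Response scaled to DMSO (0%) and 100 uM chenodeoxycholic acid (100%), then Hill-fitted for EC50 and efficacy.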

Assay [20] concerns the target Peroxisome proliferator-activated receptor gamma (Homo sapiens) (UniProt P37231). The assay is described as follows: qHTS assay for small molecule antagonists of peroxisome proliferator-activated receptor gamma signaling (AID 588537; active = well fitted inhibition curve with a large enough effect in the signal ratio, with a control signal flat, not every such curve was filed as active; the % refers to the signal ratio;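 also: reporter cells co-stimulated with 50 nM rosiglitazone agonist during compound treatment; % of control where 0% means no effect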). In a few lines: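 Cell-based beta-lactamase assay; GW9662 served as the antagonist control. Stimulation used rosiglitazone, final 50 nM, 16 h, 37 C.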

Nine compounds from PubChem BioAssay (NCATS) can be followed below.

Several values for one entry are separate records, joined by “and”; a condition that tells them apart may be missing. Identical values can stand only once. Records with an inconclusive call do not appear. Activity calls are given as the source filed them. Unless noted, calls follow the shape of the full dose curve.

Glucocorticoid receptor (Homo sapiens), sequence (P04150 whole entry, looked up): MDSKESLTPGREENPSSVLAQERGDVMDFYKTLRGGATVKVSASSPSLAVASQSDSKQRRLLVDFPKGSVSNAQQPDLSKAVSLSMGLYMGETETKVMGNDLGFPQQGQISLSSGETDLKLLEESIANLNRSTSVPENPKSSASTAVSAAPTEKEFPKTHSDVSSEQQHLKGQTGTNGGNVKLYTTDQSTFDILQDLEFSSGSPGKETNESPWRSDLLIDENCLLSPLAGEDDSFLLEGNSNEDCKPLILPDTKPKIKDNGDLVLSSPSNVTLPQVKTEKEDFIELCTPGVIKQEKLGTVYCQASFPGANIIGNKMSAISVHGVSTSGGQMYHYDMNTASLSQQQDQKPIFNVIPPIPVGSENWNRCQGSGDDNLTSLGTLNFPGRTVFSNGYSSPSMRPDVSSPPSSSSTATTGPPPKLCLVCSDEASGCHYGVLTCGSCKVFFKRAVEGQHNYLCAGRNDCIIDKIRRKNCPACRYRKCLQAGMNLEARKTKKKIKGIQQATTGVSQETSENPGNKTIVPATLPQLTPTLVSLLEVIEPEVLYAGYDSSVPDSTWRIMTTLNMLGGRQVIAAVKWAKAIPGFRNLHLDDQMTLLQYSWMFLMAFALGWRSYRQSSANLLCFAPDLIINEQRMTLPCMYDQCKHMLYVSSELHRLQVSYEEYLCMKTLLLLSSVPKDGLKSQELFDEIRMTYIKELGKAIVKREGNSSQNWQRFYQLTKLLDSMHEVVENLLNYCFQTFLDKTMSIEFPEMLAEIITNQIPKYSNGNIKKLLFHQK
Bile acid receptor (Homo sapiens), sequence (Q96RI1 whole entry, looked up): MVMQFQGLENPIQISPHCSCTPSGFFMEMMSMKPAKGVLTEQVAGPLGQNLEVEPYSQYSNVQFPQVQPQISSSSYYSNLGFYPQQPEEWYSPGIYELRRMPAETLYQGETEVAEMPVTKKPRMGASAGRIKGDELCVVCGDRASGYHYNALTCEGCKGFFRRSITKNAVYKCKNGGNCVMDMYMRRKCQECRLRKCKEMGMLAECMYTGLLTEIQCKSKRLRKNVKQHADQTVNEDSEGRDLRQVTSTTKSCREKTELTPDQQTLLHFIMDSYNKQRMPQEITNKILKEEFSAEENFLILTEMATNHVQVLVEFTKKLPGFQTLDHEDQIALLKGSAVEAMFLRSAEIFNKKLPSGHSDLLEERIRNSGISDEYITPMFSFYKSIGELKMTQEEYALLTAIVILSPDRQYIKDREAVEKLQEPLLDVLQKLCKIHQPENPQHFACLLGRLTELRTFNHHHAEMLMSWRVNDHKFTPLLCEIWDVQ
Vitamin D3 receptor (Homo sapiens), sequence (P11473 whole entry, looked up): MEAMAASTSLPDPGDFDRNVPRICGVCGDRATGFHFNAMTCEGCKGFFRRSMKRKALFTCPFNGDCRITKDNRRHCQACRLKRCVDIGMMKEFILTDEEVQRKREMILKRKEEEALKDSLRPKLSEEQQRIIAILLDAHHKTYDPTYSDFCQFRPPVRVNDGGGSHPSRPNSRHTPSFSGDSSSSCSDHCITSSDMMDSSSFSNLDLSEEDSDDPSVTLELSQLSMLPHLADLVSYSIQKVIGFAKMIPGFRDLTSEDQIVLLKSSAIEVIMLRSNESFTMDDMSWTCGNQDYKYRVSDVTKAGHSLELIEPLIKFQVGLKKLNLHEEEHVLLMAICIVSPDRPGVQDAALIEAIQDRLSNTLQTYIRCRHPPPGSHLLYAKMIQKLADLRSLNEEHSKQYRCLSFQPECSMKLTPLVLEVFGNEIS
Estrogen receptor (Homo sapiens), sequence (P03372 whole entry, looked up): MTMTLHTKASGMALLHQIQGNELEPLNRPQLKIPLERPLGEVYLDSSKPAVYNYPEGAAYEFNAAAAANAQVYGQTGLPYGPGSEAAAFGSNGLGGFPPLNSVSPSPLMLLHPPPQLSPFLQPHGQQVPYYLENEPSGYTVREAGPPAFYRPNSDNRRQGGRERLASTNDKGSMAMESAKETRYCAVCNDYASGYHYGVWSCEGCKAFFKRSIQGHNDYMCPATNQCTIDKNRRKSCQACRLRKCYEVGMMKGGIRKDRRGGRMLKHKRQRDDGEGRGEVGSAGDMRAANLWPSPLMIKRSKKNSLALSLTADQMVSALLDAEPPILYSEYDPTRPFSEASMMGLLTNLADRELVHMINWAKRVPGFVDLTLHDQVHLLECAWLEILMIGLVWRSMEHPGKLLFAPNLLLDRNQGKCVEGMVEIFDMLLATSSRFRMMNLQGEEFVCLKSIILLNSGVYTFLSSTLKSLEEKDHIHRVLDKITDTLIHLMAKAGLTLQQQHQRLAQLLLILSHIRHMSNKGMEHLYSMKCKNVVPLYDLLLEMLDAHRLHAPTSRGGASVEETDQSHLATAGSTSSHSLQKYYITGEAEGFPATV
Peroxisome proliferator-activated receptor gamma (Homo sapiens), sequence (P37231 whole entry, looked up): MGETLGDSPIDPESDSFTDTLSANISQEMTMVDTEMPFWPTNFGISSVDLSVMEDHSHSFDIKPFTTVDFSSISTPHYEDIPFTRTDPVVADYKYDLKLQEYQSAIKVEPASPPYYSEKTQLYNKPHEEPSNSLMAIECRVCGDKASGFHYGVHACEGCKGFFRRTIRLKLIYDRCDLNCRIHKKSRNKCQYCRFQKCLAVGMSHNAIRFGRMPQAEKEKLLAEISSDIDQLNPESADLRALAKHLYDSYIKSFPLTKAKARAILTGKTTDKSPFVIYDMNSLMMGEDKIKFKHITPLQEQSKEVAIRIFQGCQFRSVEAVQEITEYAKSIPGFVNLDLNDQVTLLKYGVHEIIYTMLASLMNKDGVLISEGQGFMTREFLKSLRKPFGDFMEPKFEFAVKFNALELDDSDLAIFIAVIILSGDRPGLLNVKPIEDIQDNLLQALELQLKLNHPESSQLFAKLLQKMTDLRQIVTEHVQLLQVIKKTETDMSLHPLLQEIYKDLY

In the case of `O=C(O)C(Br)CBr` (stereo unspecified), the Potency result in assay [1], in [2], in [5], in assay [6], in assay [12] and in [13] was “inactive” each time. Further, the result in [3], in [4], in assay [8] and in assay [10] was inactive. Also, the activation in [7] was -2.23% (inactive). Further, the max response in assay [9] was determined as 31.3%. The Potency in assay [11] is 42.2 µM (active).
For `ClCC(Cl)Cl`, the Potency in assay [14] was > 92 µM (inactive). In addition, the Potency result in [1], in assay [2], in [15], in assay [16], in assay [11] and in assay [12] was “inactive” in each case. Also, in assay [13], the Potency entry is “inactive”. For the same compound, the call in assay [3], in assay [4], in assay [8], in [10] and in assay [17] was inactive. In addition, the max response in [9] was -51.8%.
`O=C(O)C(Cl)Br` (stereo unspecified): the Potency entry in [1], in [2], in assay [15], in assay [16] and in assay [13] was “inactive” each time. Also, the call in assay [3], in [4], in [18], in assay [8] and in assay [10] was inactive. In addition, the activation is -0.167% (inactive) in assay [19] and 5.56% (inactive) in assay [7]. Moreover, in assay [9], the max response stood at 33.1%. Also, in [11], the Potency is 33.5 µM (active).
For `O=S(=O)(O)F`, the Potency result in [1], in assay [15], in assay [16], in assay [5] and in assay [11] was “inactive” each time. The result in [3], in [4], in [18], in [8], in assay [10] and in assay [17] was inactive. Further, the activation in assay [19] was 0.0183% (inactive). Moreover, in assay [9], the max response turned out to be 7.1%.
On to `[O-][Cl+]O`, for which the Potency in assay [14] was > 92 µM (inactive). For the same compound, the Potency result in assay [1], in assay [2], in [15], in assay [16], in assay [5] and in assay [6] was “inactive” throughout. Besides, the Potency result in assay [11], in [12] and in assay [13] was “inactive” in each case. The result in [3], in assay [8] and in [17] was inactive. The activation in assay [7] is 9.28% (inactive).
As for `BrCC(Br)C1CCC(Br)C(Br)C1` (stereo unspecified), the Potency in assay [14] is > 92 µM (inactive). The Potency entry in assay [1], in [2] and in [13] was “inactive” in each case. Besides, the result in assay [3] and in [4] was inactive. Besides, in assay [7], the activation is 3.61% (inactive).
As for `CCN(CC)CCO`, the Potency in assay [14] was > 92 µM (inactive). Further, the Potency result in [1], in assay [2], in assay [16], in [20], in assay [11] and in [12] was “inactive” throughout. Besides, in [13], the Potency entry is “inactive”. Further, the compound was called inactive in assay [4], in assay [8] and in assay [10]. Also, the activation in assay [7] was 6.4% (inactive). Moreover, the max response in [9] worked out at 24%.
With `CNC(=O)O/N=C/C(C)(C)S(C)=O` (stereo unspecified), the Potency entry in [2], in assay [16], in [5], in [6], in assay [20] and in assay [13] was “inactive” each time. Moreover, the result in [3], in assay [4], in [18], in [10] and in assay [17] was inactive. The activation in assay [19] is -0.355% (inactive) and 3.36% (inactive); in assay [7], 15.3% (inactive) and 5.05% (inactive). In assay [9], the max response was 8.11% and 9.71%.
As to `CCCN(CCC)c1c([N+](=O)[O-])cc(C(F)(F)F)cc1[N+](=O)[O-]`, in assay [14], the Potency is > 92 µM (inactive). Moreover, the Potency entry in assay [1], in assay [15], in assay [5], in [6], in assay [20] and in assay [12] was “inactive” each time. In addition, the Potency result in assay [13] is “inactive”. The compound was called inactive in [18], in [8], in assay [10] and in assay [17]. In [19], the activation is 1.13% (inactive). In addition, the max response in assay [9] was found to be 0.867%.
